# Screens as filed in PubChem.
# Compounds with a hit are over-represented: about 7.2% of the library has one in this group of screens.
# Sm TGR inh: qHTS Assay for the Inhibitors of Schistosoma Mansoni Peroxiredoxins. Potency, µM (doses to about 114 µM), for inactives: top-dose activity change, negative = inhibition, hits mostly inhibitors. purified TGR, DTNB reduction, TNB absorbance 405 nm. Schistosoma mansoni thioredoxin glutathione reductase (TGR), Q962Y6. hit rate 3% among 360,000; note: nearly all actives have a fitted effect of over 60% in size
#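 First, TGR (20 nM dispensed) and NADPH were mixed with compound. Second, a 15 min room-temperature incubation followed. Third, further NADPH and then DTNB were added to start the reaction. Finally, TNB absorbance was monitored kinetically.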
# FMDV antiviral: High Throughput Screening for Foot and Mouth Disease Virus Antivirals. FMDV antiviral cell-based qHTS. Potency, µM (series often up to 57.9 µM), for inactives: top-dose activity change, negative = inhibition, actives largely listed as inhibitors. hit rate 1.2% among 410,000; calls by dose curve; tested in HEK293T cells; note: read-out not given here; nearly all actives have a fitted effect of over 45% in size
# HCV inhibitor: qHTS Assay for Inhibitors of Hepatitis C Virus (HCV); Huh7.5.1 HCVcc-Cre infection, luciferase reporter, 44 h; Potency, µM (top dose mostly 41.8 µM), inactives show top-dose activity change, negative = inhibition, usual class: inhibitors; hit rate 3.4% among 340,000; AID 651820, 2012
#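 A cell-based infection assay in which seeded cells (1,000 per well) receive test compound after 4 h, are inoculated with HCVcc-Cre at approximately 0.5 moi, and are incubated 44 h before luminescence detection.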
# RE007 growth inh: qHTS Assay for Inhibitors of the HIV-1 protein Vpr; S. pombe RE007 Vpr strain, BacTiter-Glo ATP luminescence, 24 h; Potency, µM (top dose mostly 92.2 µM), inactives show top-dose activity change, negative = less growth, actives largely listed as inhibitors; hit rate 0.21% among 360,000; AID 651644, 2012; active = well fitted falling curve with a large enough effect; inconclusive = small, poorly fitted or top-dose-only effect; inactive = no such curve, though single readings can be large or run the other way; note: nearly all actives have a fitted effect of over 50% in size
#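 Fission yeast strain RE007, carrying one chromosomally integrated HIV-1 vpr copy, was seeded at OD 0.01 in PMG+AL medium with 23 nL pinned compound. After 24 h at 30 °C and 99% humidity, viability was read by BacTiter-Glo luminescence.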
# LASV entry inh: qHTS for Inhibitors of binding or entry into cells for Lassa Virus; Potency, µM (top dose mostly 37.9 µM), for the others: top-dose activity change, negative = inhibition, actives largely listed as inhibitors; hit rate 1.2% among 300,000; AID 540256, 2011; Lassa virus pseudotype entry inhibition, cell reporter; calls by dose curve; tested in HEK293 cells; note: nearly all actives have a fitted effect of over 50% in size
# MARV entry inh: qHTS for inhibitors of binding or entry into cells for Marburg Virus | Marburg virus pseudotyped entry inhibition, cell reporter | hit rate 1.8% among 300,000 | AID 540276, 2011 | Potency, µM (series often up to 37.8 µM), inactives show at the top dose activity change, negative = inhibition, hits mostly inhibitors; calls by dose curve; tested in HEK293 cells
# Numbers without * were called inactive; ? = inconclusive; . = no result shown; ! = a repeat was not active; [ ] = another dose, or the depositor's remark. Unless noted, calls come from the whole dose curve; as a rule, active = well fitted curve in the direction sought with a large enough effect; inconclusive = small, poorly fitted or top-dose-only effect, or another doubt; inactive = no such curve, though single readings can be large; an effect the other way counts as inactive or inconclusive. % is set by controls: 0 for no effect and ±100 for the full control effect; potency is the fitted concentration of half-maximal effect.
SMILES,Sm TGR inh,FMDV antiviral,HCV inhibitor,RE007 growth inh,LASV entry inh,MARV entry inh
O=C(NC(=S)NCCc1ccccc1)c1ccccc1F,40µM*,30%,17%,-7%,-13%[46.1 µM],-29%[46.1 µM]
COc1ccccc1C1NC(=O)NC(C)=C1C(=O)OCc1ccccc1 (configuration not stated),-32%,?,-28%,-2%,?,?
CCN1C(=O)[C@H]2[C@@H](c3ccc(-c4ccc(OC)cc4)c(OC)c3)N[C@@](CC(C)C)(C(=O)OC)[C@H]2C1=O,.,-9%,?,-10%,.,.
CN1CCN(CCCOc2ccc(-c3ccccc3)cc2)CC1,0%,6%,2.8µM*,4%,?,?
Cc1cccc(NC(=O)c2ccc(N(Cc3ccccc3)S(C)(=O)=O)cc2)c1,-8%,22µM*,.,.,?,.
Cn1cc(CN2CCC(C(=O)Nc3ccc(Oc4ccccc4F)cc3)CC2)cn1,4%,?,11µM*,-4%,.,.
CC(=O)NC(c1cccs1)c1cc([N+](=O)[O-])c2cccnc2c1O (configuration not stated),-34%,?,13µM*,0%,?,?
Cc1cc(Cl)ccc1C(=O)C1CCCN(C2CCSCC2)C1 (configuration not stated),0%,-3%,2%,6%,?,10µM*
Cc1nc(-c2ccccc2)sc1CCNC(=O)C(=O)Nc1ccc(F)c(Cl)c1,?,-15%,.,.,3%[46.1 µM],.
Cc1cc(C)cc([C@H]2C[C@]34CN(Cc5ccccc5)[S+](=O)([O-])[C@@H]3C[C@@H]2O4)c1,.,.,.,.,5%[46.1 µM],.
COc1ccc(Nc2nc(OC)nc(OC)n2)cc1,3%,27%,5%,10%,.,.
Cc1ccc(NC(=O)c2ccc3c(c2)OCCO3)nc1,2%,16µM*,?,-17%,?,?
COC(=O)C1=CN(Cc2ccc(OC)c(OC)c2)C=C(C(=O)OC)C1c1cccc(F)c1,10%,?,?,22%,.,.
CCc1cc(=O)oc2c3c(cc(OCC(=O)Nc4cccnc4)c12)OC(C)(C)CC3,9%,-21%,10µM*,-10%,.,.
OCC(CO)(CO)N=Cc1c(O)ccc2ccccc12,12%,-14%,.,?,-17%[14.3 µM],-2%
COc1ccccc1NC(=O)c1c(NCc2ccc(C)o2)sc2c1CCCCC2,2µM*,-17%,.,.,1%[46.1 µM],.
CC(=O)N(Cc1cccnc1)c1nc2c(F)cc(F)cc2s1,2%,-6%,.,.,-16%[46.1 µM],.
Cc1nc(CCNC(=O)CC2C(=O)NCCN2Cc2ccc(F)cc2)sc1C (configuration not stated),20µM*,17%,5%,-5%,-3%[46.1 µM],-6%[46.1 µM]
COc1cc(-c2c(C#N)c(N)nc3c2CCCC3)ccc1O,20µM*,?,2%,-15%,-10%,-27%
CCOc1cccc(CN(C)CC2CCCN(CCc3ccc(Cl)cc3)C2)c1O (configuration not stated),-43%,-1%,5µM*,-2%,.,.
O=C(CCNS(=O)(=O)c1ccccc1C(F)(F)F)N1CCN(C(c2ccccc2)c2ccccc2)CC1,0%,?,?,3%,?,7.1µM*
CC(C)CC1NC(=O)c2ccc(Cl)cc2-n2c1nc1ccc(Cl)cc1c2=O (configuration not stated),.,.,-23%,.,.,.
CC(C)N1C(=O)CC(Nc2cccc3cccc(N)c23)C1=O (configuration not stated),?,-7%,14%,-25%,0%,9%[46.1 µM]
CCC(=O)NC(c1ccco1)c1cc(Cl)c2cccnc2c1OC (configuration not stated),?,0%,.,.,.,.
CCOc1cc(/C=C\c2nc(O)c([N+](=O)[O-])c(=O)[nH]2)ccc1OC(C)C,-11%,-2%,22%,-1%,-3%[46.1 µM],0%[46.1 µM]
SMILES,Sm TGR inh,FMDV antiviral,HCV inhibitor,RE007 growth inh,LASV entry inh,MARV entry inh
C=CC#CC1(O)CC(C)[N+](C)(C)CC1C (configuration not stated),13µM*,-7%,0%,61%,27%,?
Nc1ccc(C(=O)NN2C(=O)[C@H](Cl)C2c2ccc(Cl)cc2)cc1 (some centres not stated),.,?,10µM*,17%,11µM*,8.9µM*
CC(=O)NC1=NN(C(C)=O)C2(CCCCC2)S1,-13%,.,2.8µM*,3%,3%,-4%
O=C(Nc1nc(-c2ccc(F)c(F)c2)cs1)C1=COCCO1,-30%,6%,-28%,?,.,.
O=C(O)CSc1ncnc2sc3c(c12)CCCC3,10%,-9%,19%,3%,12%,9%[46.1 µM]
COc1ccccc1-c1nnc(NC(=O)CCS(=O)(=O)c2ccccc2)o1,40µM*,-25%,-4%,-17%,7%,20%
O=C(Nc1ccccc1)NN(C(=O)CCl)c1ccccc1,3.5µM*,20µM*,?,3%,?,?
CC(C(O)c1ccc(O)cc1)N1CCC(Cc2ccccc2)CC1 (configuration not stated),5%,?,?,-2%[18.4 µM],23µM*,21µM*
CCOc1ccc(CC(=O)C2=C(N3CCOCC3)CC(C)(C)CC2=O)cc1OCC,7.9µM*,-6%,21%,10%,-5%,23%[46.1 µM]
COC(=O)c1c(C(=O)OC)c2c3cc(OC)c(OC)cc3cc([Si](C)(C)C)n2c1C(=O)OC,.,.,.,.,.,24%[14.2 µM]
Cc1cc(Cl)ccc1NC(=O)CSc1nnc(Cc2cccs2)n1Cc1ccco1,20µM*,-23%,?,16%,1%,?
N#CCNC1CC(=O)N(c2ccc(F)cc2)C1=O (configuration not stated),7.1µM*,-17%,-6%,25µM*,28%[46.1 µM],-11%[46.1 µM]
CNC(=O)C1CCC(Cn2c(=O)c3sccc3n(CC(=O)Nc3ccc(C)c(C)c3)c2=O)CC1 (configuration not stated),-9%,-27%,.,.,-22%[46.1 µM],.
